Results: paper PMC7862700, “An all-to-all approach to the identification of sequence-specific readers for epigenetic DNA modifications on cytosine”

Tests used:
Experiment in all cases: DAPPL (digital affinity profiling via proximity ligation, sequencing); 10 mM Tris-HCl pH 7.5, 50 mM NaCl, 1 mM DTT, 4% glycerol, room temperature, 30 min; GST-TFs on glutathione beads, 16-mer random dsDNA library, 0.1% formaldehyde crosslink after washing; high values mean tight binding
[1] = target: T1, FLI1 (Homo sapiens, UniProt Q01543 1-452); conditions: protein: recombinant; tags: N-terminal GST; dsDNA, one strand shown
T1 sequence: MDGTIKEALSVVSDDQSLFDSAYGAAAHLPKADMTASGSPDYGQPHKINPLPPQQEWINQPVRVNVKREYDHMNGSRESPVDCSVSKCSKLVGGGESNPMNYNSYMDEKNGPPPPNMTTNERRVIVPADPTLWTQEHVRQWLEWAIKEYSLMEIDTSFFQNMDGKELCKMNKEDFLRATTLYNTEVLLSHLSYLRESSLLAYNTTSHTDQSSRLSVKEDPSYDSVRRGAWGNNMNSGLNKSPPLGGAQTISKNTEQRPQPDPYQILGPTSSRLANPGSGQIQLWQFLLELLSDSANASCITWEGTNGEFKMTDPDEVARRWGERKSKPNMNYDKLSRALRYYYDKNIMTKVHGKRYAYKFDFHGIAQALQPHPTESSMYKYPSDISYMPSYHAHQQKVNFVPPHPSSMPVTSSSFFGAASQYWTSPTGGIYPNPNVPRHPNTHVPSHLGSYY
Procedure, shortened: (§1)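 A tag-only sample was pooled with DNA-barcoded human transcription factors that had been expressed in yeast as GST fusions and captured on glutathione beads. The pools were incubated for 30 min at room temperature with 200 nmole of a random double-stranded 16-mer DNA library in Tris/NaCl/DTT/glycerol buffer, then washed, crosslinked with 0.1% formaldehyde, proximity-ligated (BsaI/T4 ligase, 1 h, 37 °C), PCR-amplified and sequenced on an Illumina NextSeq500. Binding signal is each hexamer's read frequency for a factor divided by its frequency for the tag-only sample.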

[2] = target: T2, ELK1 (Homo sapiens, UniProt P19419 1-428); conditions: protein: recombinant; tags: N-terminal GST; dsDNA, one strand shown
T2 sequence: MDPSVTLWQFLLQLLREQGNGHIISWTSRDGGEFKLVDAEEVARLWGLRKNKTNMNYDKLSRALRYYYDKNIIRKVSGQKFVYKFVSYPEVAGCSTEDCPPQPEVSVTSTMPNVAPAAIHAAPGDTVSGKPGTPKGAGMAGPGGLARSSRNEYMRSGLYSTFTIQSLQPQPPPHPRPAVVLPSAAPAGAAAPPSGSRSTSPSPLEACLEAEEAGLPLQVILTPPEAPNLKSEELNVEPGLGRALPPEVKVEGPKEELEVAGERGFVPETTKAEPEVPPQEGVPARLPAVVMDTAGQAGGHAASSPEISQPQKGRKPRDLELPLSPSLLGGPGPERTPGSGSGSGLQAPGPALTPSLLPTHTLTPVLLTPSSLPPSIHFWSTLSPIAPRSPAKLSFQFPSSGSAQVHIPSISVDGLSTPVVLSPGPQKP
Procedure, shortened: as §1

[3] = target: T3, GABPA (Homo sapiens, UniProt Q06546 1-454); conditions: protein: recombinant; tags: N-terminal GST; dsDNA, one strand shown
T3 sequence: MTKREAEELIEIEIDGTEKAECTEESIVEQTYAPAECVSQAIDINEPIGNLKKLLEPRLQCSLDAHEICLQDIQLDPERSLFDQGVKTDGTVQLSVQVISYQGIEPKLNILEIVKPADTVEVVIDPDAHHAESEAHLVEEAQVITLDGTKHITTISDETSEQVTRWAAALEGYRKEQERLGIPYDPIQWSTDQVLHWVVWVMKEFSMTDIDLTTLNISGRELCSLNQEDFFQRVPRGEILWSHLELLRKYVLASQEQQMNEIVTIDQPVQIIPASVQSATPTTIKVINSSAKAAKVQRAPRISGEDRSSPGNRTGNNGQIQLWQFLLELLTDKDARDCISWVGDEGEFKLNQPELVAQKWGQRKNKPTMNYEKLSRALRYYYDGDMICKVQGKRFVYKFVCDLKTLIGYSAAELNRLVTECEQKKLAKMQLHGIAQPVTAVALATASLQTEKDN
Procedure, shortened: as §1

[4] = target: ELF1 (Homo sapiens, UniProt P32519 1-619); conditions: protein: recombinant; tags: N-terminal GST; dsDNA, one strand shown
Procedure, shortened: as §1

[5] = target: T4, EHF (Homo sapiens, UniProt Q9NZC4 1-300); conditions: protein: recombinant; tags: N-terminal GST; dsDNA, one strand shown
T4 sequence: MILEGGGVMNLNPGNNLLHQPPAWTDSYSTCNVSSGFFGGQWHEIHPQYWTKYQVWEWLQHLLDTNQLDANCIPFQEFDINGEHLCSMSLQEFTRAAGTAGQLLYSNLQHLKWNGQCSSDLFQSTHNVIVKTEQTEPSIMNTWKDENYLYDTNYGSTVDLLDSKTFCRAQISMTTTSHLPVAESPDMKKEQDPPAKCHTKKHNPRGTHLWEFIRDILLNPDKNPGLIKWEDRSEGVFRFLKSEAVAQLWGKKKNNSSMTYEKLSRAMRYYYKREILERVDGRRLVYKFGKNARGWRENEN
Procedure, shortened: as §1

[6] = target: SPIB (Homo sapiens, UniProt Q01892 1-262); conditions: protein: recombinant; tags: N-terminal GST; dsDNA, one strand shown
Procedure, shortened: as §1

[7] = target: T5, ELK3 (Homo sapiens, UniProt P41970 1-407); conditions: protein: recombinant; tags: N-terminal GST; dsDNA, one strand shown
T5 sequence: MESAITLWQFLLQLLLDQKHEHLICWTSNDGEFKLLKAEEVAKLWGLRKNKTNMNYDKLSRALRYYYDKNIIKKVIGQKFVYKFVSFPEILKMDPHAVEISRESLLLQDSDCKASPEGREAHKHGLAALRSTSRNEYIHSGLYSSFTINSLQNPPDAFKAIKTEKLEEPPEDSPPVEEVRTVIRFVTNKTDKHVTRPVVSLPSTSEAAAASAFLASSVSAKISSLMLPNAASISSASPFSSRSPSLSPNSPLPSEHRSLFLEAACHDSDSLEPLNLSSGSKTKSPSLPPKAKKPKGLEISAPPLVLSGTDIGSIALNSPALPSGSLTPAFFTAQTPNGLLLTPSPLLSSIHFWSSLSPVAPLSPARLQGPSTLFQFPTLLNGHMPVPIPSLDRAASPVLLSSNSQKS
Procedure, shortened: as §1

[8] = target: T6, FEV (Homo sapiens, UniProt Q99581 1-238); conditions: protein: recombinant; tags: N-terminal GST; dsDNA, one strand shown
T6 sequence: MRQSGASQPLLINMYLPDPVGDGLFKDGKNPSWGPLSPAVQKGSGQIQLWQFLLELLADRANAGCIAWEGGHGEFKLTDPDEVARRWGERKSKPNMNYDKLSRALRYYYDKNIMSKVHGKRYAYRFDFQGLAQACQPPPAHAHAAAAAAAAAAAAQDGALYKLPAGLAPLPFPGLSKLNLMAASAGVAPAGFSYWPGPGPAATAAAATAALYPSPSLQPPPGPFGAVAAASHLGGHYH
Procedure, shortened: as §1

[9] = target: ETV5 (Homo sapiens, UniProt P41161 1-510); conditions: protein: recombinant; tags: N-terminal GST; dsDNA, one strand shown
Procedure, shortened: as §1

[10] = target: HSF1 (Homo sapiens, UniProt Q00613 1-529); conditions: protein: recombinant; tags: N-terminal GST; chain copies: 3; dsDNA, one strand shown
Procedure, shortened: as §1

[11] = target: T7, SPIC (Homo sapiens, UniProt Q8N5J4 1-248); conditions: protein: recombinant; tags: N-terminal GST; dsDNA, one strand shown
T7 sequence: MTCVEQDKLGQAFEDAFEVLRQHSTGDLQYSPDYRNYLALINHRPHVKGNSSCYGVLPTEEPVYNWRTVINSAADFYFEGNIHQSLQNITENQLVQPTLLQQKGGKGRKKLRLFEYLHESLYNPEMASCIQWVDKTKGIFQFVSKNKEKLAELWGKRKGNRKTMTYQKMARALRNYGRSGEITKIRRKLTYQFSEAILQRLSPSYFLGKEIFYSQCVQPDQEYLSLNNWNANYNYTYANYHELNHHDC
Procedure, shortened: as §1

[12] = target: ELF4 (Homo sapiens, UniProt Q99607 1-663); conditions: protein: recombinant; tags: N-terminal GST; dsDNA, one strand shown
Procedure, shortened: as §1

[13] = target: ETV1 (Homo sapiens, UniProt P50549 1-477); conditions: protein: recombinant; tags: N-terminal GST; dsDNA, one strand shown
Procedure, shortened: as §1

[14] = target: T8, ERG (Homo sapiens, UniProt P11308 1-479); conditions: protein: recombinant; tags: N-terminal GST; dsDNA, one strand shown
T8 sequence: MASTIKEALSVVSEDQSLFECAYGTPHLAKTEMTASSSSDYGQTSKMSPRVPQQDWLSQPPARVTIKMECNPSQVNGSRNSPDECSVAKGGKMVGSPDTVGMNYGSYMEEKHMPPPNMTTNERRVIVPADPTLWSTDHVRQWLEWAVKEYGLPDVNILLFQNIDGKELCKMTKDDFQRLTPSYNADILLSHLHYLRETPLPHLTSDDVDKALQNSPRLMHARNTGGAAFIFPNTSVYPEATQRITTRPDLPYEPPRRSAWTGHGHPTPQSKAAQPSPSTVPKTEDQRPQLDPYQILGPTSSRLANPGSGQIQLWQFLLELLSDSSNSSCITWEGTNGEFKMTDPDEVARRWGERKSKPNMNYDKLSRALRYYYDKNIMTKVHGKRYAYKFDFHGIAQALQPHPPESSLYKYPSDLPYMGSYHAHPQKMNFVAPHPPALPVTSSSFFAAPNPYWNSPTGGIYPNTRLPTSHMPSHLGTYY
Procedure, shortened: as §1

[15] = target: SPI1 (Homo sapiens, UniProt P17947 1-270); conditions: protein: recombinant; tags: N-terminal GST; dsDNA, one strand shown
Procedure, shortened: as §1

[16] = target: T9, ELF3 (Homo sapiens, UniProt P78545 1-371); conditions: protein: recombinant; tags: N-terminal GST; dsDNA, one strand shown
T9 sequence: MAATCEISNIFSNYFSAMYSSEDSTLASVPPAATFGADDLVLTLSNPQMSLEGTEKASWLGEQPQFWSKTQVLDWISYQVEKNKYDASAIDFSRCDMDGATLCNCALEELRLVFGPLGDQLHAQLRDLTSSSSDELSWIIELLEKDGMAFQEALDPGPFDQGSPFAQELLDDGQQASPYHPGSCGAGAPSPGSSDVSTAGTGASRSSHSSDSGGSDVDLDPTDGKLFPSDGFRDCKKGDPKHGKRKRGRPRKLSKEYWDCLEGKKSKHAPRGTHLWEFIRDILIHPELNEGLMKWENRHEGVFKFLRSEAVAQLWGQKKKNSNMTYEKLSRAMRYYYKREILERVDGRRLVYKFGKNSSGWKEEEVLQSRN
Procedure, shortened: as §1

[17] = target: CRX (Homo sapiens, UniProt O43186 1-299); conditions: protein: recombinant; tags: N-terminal GST; dsDNA, one strand shown
Procedure, shortened: as §1

Chain of ELF4 (Q99607 whole entry): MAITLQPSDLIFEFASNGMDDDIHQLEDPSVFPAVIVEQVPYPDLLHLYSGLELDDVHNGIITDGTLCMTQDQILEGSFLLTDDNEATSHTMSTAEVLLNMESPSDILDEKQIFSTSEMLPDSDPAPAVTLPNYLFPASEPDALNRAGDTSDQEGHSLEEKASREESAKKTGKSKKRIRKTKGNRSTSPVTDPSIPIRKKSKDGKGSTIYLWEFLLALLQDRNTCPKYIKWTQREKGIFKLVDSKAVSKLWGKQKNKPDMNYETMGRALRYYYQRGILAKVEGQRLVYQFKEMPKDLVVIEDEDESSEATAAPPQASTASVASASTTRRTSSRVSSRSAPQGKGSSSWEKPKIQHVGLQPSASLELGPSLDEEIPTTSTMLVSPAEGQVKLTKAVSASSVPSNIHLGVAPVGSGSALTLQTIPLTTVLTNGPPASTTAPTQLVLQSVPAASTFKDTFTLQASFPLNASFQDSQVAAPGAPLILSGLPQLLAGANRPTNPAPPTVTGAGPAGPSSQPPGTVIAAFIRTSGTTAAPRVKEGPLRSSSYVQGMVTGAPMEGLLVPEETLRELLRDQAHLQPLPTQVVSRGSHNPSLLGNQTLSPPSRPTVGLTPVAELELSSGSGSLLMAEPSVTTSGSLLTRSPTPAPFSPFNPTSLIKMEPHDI
Chain of SPIB (Q01892 whole entry): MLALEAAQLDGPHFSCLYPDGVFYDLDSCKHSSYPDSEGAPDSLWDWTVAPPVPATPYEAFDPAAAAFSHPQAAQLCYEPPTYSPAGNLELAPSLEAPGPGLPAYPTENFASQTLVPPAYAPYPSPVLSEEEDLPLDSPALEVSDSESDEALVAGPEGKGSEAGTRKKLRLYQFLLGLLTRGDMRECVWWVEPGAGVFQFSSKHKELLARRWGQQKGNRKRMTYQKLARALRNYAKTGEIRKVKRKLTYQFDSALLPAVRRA
Chain of HSF1 (Q00613 whole entry): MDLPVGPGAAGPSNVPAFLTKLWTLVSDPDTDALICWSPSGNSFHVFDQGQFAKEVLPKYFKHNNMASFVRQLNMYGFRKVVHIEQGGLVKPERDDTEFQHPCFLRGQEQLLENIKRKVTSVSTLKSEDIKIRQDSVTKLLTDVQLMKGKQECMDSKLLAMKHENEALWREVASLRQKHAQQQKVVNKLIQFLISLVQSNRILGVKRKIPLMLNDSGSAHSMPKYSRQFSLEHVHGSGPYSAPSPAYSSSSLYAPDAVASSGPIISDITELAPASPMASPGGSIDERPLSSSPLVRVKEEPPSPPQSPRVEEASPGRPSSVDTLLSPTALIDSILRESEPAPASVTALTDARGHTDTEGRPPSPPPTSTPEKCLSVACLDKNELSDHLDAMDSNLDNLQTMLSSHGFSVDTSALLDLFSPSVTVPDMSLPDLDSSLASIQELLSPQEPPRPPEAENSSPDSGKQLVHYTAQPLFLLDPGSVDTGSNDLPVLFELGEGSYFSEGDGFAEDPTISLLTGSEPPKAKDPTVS
Chain of ELF1 (P32519 whole entry): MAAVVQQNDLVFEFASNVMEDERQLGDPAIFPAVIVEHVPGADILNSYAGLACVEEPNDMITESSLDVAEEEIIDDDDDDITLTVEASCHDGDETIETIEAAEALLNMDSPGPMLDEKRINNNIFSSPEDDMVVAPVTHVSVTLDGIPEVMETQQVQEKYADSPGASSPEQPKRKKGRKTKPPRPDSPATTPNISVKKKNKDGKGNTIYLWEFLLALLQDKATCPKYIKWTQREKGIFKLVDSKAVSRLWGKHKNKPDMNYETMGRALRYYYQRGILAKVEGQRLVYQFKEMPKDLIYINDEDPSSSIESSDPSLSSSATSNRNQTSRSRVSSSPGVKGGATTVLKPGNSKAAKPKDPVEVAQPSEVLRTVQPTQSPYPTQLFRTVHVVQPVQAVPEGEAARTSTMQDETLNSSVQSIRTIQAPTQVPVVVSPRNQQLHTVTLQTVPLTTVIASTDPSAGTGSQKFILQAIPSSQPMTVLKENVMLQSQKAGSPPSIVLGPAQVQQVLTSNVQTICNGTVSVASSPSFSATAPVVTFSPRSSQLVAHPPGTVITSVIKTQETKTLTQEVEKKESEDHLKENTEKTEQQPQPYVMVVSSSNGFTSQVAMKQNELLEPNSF
Chain of ETV5 (P41161 whole entry): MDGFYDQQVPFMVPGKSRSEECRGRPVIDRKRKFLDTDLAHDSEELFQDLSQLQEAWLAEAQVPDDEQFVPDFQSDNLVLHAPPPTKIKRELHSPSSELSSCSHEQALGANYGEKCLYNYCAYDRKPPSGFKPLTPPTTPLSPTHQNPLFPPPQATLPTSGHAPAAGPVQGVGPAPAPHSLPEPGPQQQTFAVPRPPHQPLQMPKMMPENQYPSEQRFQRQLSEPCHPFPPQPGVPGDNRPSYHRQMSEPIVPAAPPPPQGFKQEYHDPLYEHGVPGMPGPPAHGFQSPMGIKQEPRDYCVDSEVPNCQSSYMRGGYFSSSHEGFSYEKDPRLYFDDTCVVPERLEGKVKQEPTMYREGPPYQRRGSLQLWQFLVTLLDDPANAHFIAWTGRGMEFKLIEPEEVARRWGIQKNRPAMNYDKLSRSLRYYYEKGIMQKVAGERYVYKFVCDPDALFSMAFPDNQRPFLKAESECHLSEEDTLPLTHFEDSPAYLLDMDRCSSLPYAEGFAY
Chain of ETV1 (P50549 whole entry): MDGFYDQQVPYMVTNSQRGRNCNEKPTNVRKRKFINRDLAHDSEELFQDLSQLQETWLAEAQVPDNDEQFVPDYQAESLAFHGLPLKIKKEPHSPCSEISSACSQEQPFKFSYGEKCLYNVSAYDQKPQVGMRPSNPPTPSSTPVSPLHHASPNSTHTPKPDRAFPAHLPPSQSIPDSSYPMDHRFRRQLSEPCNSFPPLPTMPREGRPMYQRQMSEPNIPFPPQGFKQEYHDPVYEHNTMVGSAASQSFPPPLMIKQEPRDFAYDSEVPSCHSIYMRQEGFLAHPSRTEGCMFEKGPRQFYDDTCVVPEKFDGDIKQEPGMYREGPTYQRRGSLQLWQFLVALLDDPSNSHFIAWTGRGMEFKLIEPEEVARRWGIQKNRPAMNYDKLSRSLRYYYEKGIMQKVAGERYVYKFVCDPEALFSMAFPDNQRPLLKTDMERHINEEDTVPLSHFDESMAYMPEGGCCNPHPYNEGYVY
Chain of CRX (O43186 whole entry): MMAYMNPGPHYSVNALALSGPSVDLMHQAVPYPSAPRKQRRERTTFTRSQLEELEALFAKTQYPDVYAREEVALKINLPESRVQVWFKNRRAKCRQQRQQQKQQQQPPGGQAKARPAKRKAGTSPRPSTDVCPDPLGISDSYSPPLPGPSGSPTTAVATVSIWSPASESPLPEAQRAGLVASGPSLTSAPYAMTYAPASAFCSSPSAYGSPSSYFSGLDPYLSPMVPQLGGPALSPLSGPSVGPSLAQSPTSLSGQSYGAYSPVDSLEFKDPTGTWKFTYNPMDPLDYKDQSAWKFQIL

In the case of CTCGTG, the binding signal [1] was 1.19 fold enrichment (6-mer frequency, TF over GST control), the binding signal [2] was 1.09 fold enrichment (6-mer frequency, TF over GST control) and the binding signal [3] was 1.28 fold enrichment (6-mer frequency, TF over GST control). The binding signal [4] was 1.16 fold enrichment (6-mer frequency, TF over GST control), the binding signal [5] was 1.07 fold enrichment (6-mer frequency, TF over GST control) and the binding signal [6] was 1.05 fold enrichment (6-mer frequency, TF over GST control). For the same sequence, the binding signal [7] was 1.11 fold enrichment (6-mer frequency, TF over GST control), the binding signal [8] was 1.05 fold enrichment (6-mer frequency, TF over GST control) and the binding signal [9] was 1.03 fold enrichment (6-mer frequency, TF over GST control). The binding signal [10] was 1.18 fold enrichment (6-mer frequency, TF over GST control), the binding signal [11] was 1.03 fold enrichment (6-mer frequency, TF over GST control) and the binding signal [12] was 1.21 fold enrichment (6-mer frequency, TF over GST control). The binding signal [13] was 1.18 fold enrichment (6-mer frequency, TF over GST control).

AACGTC was tested, and the binding signal [1] was 1.07 fold enrichment (6-mer frequency, TF over GST control), the binding signal [2] was 1.09 fold enrichment (6-mer frequency, TF over GST control) and the binding signal [3] was 1.1 fold enrichment (6-mer frequency, TF over GST control). The binding signal [14] was 1.07 fold enrichment (6-mer frequency, TF over GST control), the binding signal [4] was 1.05 fold enrichment (6-mer frequency, TF over GST control) and the binding signal [5] was 1.12 fold enrichment (6-mer frequency, TF over GST control). For the same sequence, the binding signal [15] was 1.02 fold enrichment (6-mer frequency, TF over GST control), the binding signal [6] was 1.13 fold enrichment (6-mer frequency, TF over GST control) and the binding signal [7] was 1.24 fold enrichment (6-mer frequency, TF over GST control). The binding signal [8] was 1.06 fold enrichment (6-mer frequency, TF over GST control), the binding signal [9] was 1.04 fold enrichment (6-mer frequency, TF over GST control) and the binding signal [10] was 1.01 fold enrichment (6-mer frequency, TF over GST control). The binding signal [11] was 1.13 fold enrichment (6-mer frequency, TF over GST control), the binding signal [12] was 1.09 fold enrichment (6-mer frequency, TF over GST control) and the binding signal [16] was 1.13 fold enrichment (6-mer frequency, TF over GST control). For the same sequence, the binding signal [13] was 1.11 fold enrichment (6-mer frequency, TF over GST control).

CAAGTA was tested, and the binding signal [1] was 1.09 fold enrichment (6-mer frequency, TF over GST control), the binding signal [2] was 1.06 fold enrichment (6-mer frequency, TF over GST control) and the binding signal [3] was 1.19 fold enrichment (6-mer frequency, TF over GST control). For the same sequence, the binding signal [14] was 1.03 fold enrichment (6-mer frequency, TF over GST control), the binding signal [4] was 1.03 fold enrichment (6-mer frequency, TF over GST control) and the binding signal [5] was 1.1 fold enrichment (6-mer frequency, TF over GST control). For the same sequence, the binding signal [15] was 1.07 fold enrichment (6-mer frequency, TF over GST control), the binding signal [6] was 1.01 fold enrichment (6-mer frequency, TF over GST control) and the binding signal [7] was 1.17 fold enrichment (6-mer frequency, TF over GST control). The binding signal [8] was 1.04 fold enrichment (6-mer frequency, TF over GST control), the binding signal [9] was 1.11 fold enrichment (6-mer frequency, TF over GST control) and the binding signal [10] was 1.02 fold enrichment (6-mer frequency, TF over GST control). The binding signal [11] was 1.09 fold enrichment (6-mer frequency, TF over GST control), the binding signal [12] was 1.16 fold enrichment (6-mer frequency, TF over GST control) and the binding signal [16] was 1.28 fold enrichment (6-mer frequency, TF over GST control). The binding signal [17] was 1.08 fold enrichment (6-mer frequency, TF over GST control) and the binding signal [13] was 1.03 fold enrichment (6-mer frequency, TF over GST control).
